In the library only some 15% were active in any assay of this set; here they are far more common.
12-LOX inh: blocks human arachidonate 12S-lipoxygenase; Potency, µM (titrated, usually from 108 µM), for the others: at the highest dose activity change, negative = inhibition, usual class: inhibitors; purified 12hLO, xylenol orange hydroperoxide absorbance; actives 1.1% (n = 580,000)
Target sequence (P18054 whole entry, looked up): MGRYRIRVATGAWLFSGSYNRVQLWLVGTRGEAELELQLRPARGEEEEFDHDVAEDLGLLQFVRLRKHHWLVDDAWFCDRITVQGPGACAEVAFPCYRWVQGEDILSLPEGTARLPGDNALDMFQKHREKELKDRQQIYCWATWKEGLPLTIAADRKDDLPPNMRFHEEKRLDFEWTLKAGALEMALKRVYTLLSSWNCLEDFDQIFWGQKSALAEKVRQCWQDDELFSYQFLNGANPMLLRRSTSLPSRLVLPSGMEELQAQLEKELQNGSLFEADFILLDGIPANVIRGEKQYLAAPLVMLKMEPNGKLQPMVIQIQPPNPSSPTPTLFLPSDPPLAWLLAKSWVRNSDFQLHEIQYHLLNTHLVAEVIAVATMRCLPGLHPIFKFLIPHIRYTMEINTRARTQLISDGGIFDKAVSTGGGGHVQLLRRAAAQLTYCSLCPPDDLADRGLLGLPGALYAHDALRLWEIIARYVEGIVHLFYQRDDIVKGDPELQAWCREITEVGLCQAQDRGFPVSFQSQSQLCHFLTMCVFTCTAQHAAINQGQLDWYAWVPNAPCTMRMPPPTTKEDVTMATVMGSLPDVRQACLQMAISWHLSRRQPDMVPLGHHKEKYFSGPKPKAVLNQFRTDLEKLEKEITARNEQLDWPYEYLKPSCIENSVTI
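Hydroperoxide product was detected by ferrous iron/xylenol orange as the 573 to 405 nm absorbance ratio. Arachidonic acid at 40 uM (final) was turned over for 30 min at room temperature by 150 nM human 12hLO, pH 7.0 Hepes buffer, after 15 min compound preincubation.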
ELG1 DNA repair: inhibitors of ELG1-dependent DNA repair in HEK293T cells; HEK293T ELG1-luciferase reporter, luminescence, 16 h; DNA damage induced by 5-fluorouridine; Potency, µM (series often up to 46.1 µM), for the others: at the top dose activity change, negative = inhibition, actives largely listed as inhibitors; actives 2.3% (n = 330,000); note: nearly all actives have a fitted effect of over 55% in size
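Step one: seed 2,000 cells per well. Step two: pin-transfer compound or DMSO alongside 5-fluorouridine. Step three: incubate 16 hr, 37 °C, 5% CO2. Step four: add ONE-Glo, wait 30 min, read luminescence.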
DT40 TDP1 CPT: DT40-hTDP1 cell growth loss with CPT; chicken DT40 Tdp1-/-;hTDP1 cells + 20 nM CPT, ATP luminescence, 48 h; Potency, µM (series often up to 46.2 µM), without a hit: at the highest dose activity change, negative = growth inhibition, hits mostly inhibitors; actives 12% (n = 420,000); AID 686979; note: nearly all actives have a fitted effect of over 55% in size
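Chicken DT40 Tdp1-/- cells stably complemented with human TDP1 were seeded at 400 cells/well in medium containing 20 nM camptothecin, exposed to pin-transferred compounds, and grown at 37 °C for at least 48 hr. Viability was read as ATP luminescence.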
VP16 counter: Gal4-VP16 reporter inhibition counter-screen; Drosophila S2 Gal4-VP16 UAS-luciferase, luminescence, 20 h; Potency, µM (top dose mostly 53.6 µM), for the others: at the highest dose activity, negative = inhibition, most hits filed as inhibitors; actives 3.5% (n = 310,000); AID 2546;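 note: Gal4-VP16 expression switched on by copper sulfate through the metallothionein promoter; nearly all actives have a fitted effect of over 50% in size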
RORg inh: inhibitors of mouse ROR gamma transcriptional activity; P51450; Drosophila S2 Gal4-RORgamma UAS-luciferase reporter, 20 h; Potency, µM (titrated, usually from 53.6 µM), for inactives: at the highest dose activity change, negative = inhibition, most hits filed as inhibitors; actives 5.4% (n = 310,000); note: nearly all actives have a fitted effect of over 60% in size
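A Gal4/UAS one-hybrid system in insect cells: metallothionein-promoter Gal4–ROR gamma fusion plus Photinus luciferase reporter. Copper sulfate 700 uM final, 20 hr ambient incubation, luminescent detection after 10 min with reagent.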
DT40 TDP1 no CPT: qHTS for Inhibitors of human tyrosyl-DNA phosphodiesterase 1 (TDP1): qHTS in cells in absence of CPT; DT40 Tdp1-/- hTDP1 cells, no CPT, ATP luminescence, 48 h; Potency, µM (top dose mostly 46.2 µM), for inactives: at the highest dose activity change, negative = growth inhibition, hits mostly inhibitors; actives 15% (n = 420,000); note: nearly all actives have a fitted effect of over 55% in size
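Chicken DT40 Tdp1-/- cells stably complemented with human TDP1 were seeded at 400 cells/well with DMSO in place of 20 nM camptothecin. After compound pinning, cells grew at least 48 hr at 37 °C; viability read by CellTiter-Glo luminescence.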
Starred values were filed as active, the others as inactive; ? = inconclusive; / = no result shown; [ ] = another dose, or the depositor's remark. Calls come from the whole dose curve; as a rule, active = well fitted curve in the direction sought with a large enough effect; inconclusive = small, poorly fitted or top-dose-only effect, or another doubt; inactive = no such curve, though single readings can be large; an effect the other way counts as inactive or inconclusive. % is set by controls: 0 for no effect and ±100 for the full control effect; potency is the fitted concentration of half-maximal effect.

SMILES	12-LOX inh	ELG1 DNA repair	DT40 TDP1 CPT	VP16 counter	RORg inh	DT40 TDP1 no CPT
Cc1ccsc1/C=C/C(=O)c1cc2ccccc2o1	12.4%	/	/	/	/	/
O=C(O)c1cccc(-c2ccc(/C=N/Nc3ccc([N+](=O)[O-])cc3)o2)c1	?	23.3%	1.3%	-15.7%	24.7%	-21.8%
Cc1ccc(-c2nn3c(C)nnc3c3ccccc23)cc1S(=O)(=O)NCC(C)O (stereo not drawn)	-2.9%	/	?	/	/	-58.8%
CCCc1nnc(NC(=O)Cn2ccc3ccc(Cl)cc32)s1	-9.9%	/	/	/	/	/
Cc1ccc(S(=O)(=O)Nc2ccccc2CNc2ccc(Br)cn2)cc1	-14.4%	-9.5%	?	?	?	29.1µM*
COc1ccc(-c2ccc3oc(-c4ccc(OC)cc4)c(-c4ccc(OC)cc4)c3c2)cc1	0.9%	/	?	/	/	?
c1csc(CNc2ccnc(-c3ccoc3)n2)c1	12.6µM*	/	?	11.7%	?	-25.8%
CCN(Cc1ccccc1)C(=O)c1nn(-c2ccc(OC)cc2)c(=O)c2c1c1ccccc1n2C	-14.8%	18.3µM*	11.6µM*	?	33.0%	23.1µM*
CNC(=O)c1nc2sccn2c1Br	101.5%[176 µM]	/	/	/	/	/
CCN(CC)c1nn2c(=O)c(C(=O)NCc3ccccc3Br)cnc2s1	?	/	23.1µM*	/	/	?
Cc1ccc(C(=O)Nc2cccc(C(F)(F)F)c2)cc1Nc1cncnc1	-12.7%	?	?	3.5%	?	14.6µM*
COc1ccc(/C=C/C(=O)N(c2ccccn2)C2CCCCC2)cc1OC	-0.3%	-22.4%	23.1µM*	6.1%	6.4%	?
CCCn1c(C)cc(C(=O)COC(=O)c2ccc(Cl)c(S(=O)(=O)N3CCCC3)c2)c1C	0.0%	?	23.1µM*	4.1%	39.1%	14.6µM*
CCc1ccccc1NC(=S)N1CCN(c2cccc(OC)c2)CC1	0.0%	-13.2%	2.4%	?	10µM*	-2.6%
Cc1ccc(NC(=S)N2CCN(Cc3ccccc3)CC2)cc1	-15.2%	5.4%	-11.6%	-1.4%	7.94µM*	-3.5%
COC(=O)c1ccc(NC(=S)NCCc2ccc(OC)cc2)cc1	-12.1%	?	?	?	7.94µM*	3.66µM*
Cc1cc(N2CCOC(C(F)(F)F)C2)nc(-c2ccccc2)n1 (stereo not drawn)	76.5%	/	/	/	/	/
CCCCOC(=O)NC1CCc2cc(OC)c(OC)c(OC)c2-c2ccc(SC)c(=O)cc21 (stereo not drawn)	-17.9%	/	0.0164µM*	/	/	0.0146µM*
O=C1c2cccc3c([N+](=O)[O-])c(O)cc(c23)C(=O)N1Nc1ccccc1	-21.7%	-26.2%	?	-17.2%	-7.1%	?
Brc1ccc(-c2ccc(-c3nnc(-c4ccco4)o3)o2)cc1	14.1µM*	/	/	/	/	/
CCc1cccc(N2C(=O)CS(=O)(=O)C23C(=O)N(Cc2ccccc2)c2ccc(C)cc23)c1 (stereo not drawn)	-9.4%	/	?	/	/	18.4µM*
Cc1ccc(C)c(Nc2nnc(-c3ccc(C)c(S(=O)(=O)NCC4CCCO4)c3)c3ccccc23)c1 (stereo not drawn)	-16.8%	/	18.4µM*	/	/	5.17µM*
COc1cc(-c2nnc(NC(=O)CS(=O)(=O)c3ccc(F)cc3)o2)cc(OC)c1OC	12.6%	12.5%	5.5%	/	/	7.4%
Cc1nn(Cc2ccccc2)c2c1C(c1cccc(Cl)c1)C(C#N)=C(N)O2 (stereo not drawn)	?	?	23.1µM*	11.4%	-8.5%	18.4µM*
Fc1ccc(Nc2ccnc(-c3ccoc3)n2)cc1	?	/	-22.3%	?	?	-4.1%
SMILES	12-LOX inh	ELG1 DNA repair	DT40 TDP1 CPT	VP16 counter	RORg inh	DT40 TDP1 no CPT
Cc1ccsc1C(=O)N1CCOc2ccc(CN3CCc4ccccc4C3)cc2C1	20.7%	/	/	/	/	/
CC(NC(=O)c1ccc(OC2CCN(Cc3ccccn3)CC2)cc1)c1ccccc1 (stereo not drawn)	2.1%	16.8%	?	13.0%	2.0%	18.4µM*
O=S(=O)(Nc1cccc2c1CCCC2)c1ccccc1Cl	130.9%	/	/	/	/	/
Cc1ccc2nc(/C(C#N)=C/c3ccc(-c4ccccc4C(=O)O)o3)[nH]c2c1	?	-2.2%	-2.2%	-4.5%	-21.6%	3.6%
COc1ccc(NC(=O)c2cc(-c3cc(C)cc(F)c3)n[nH]2)cc1OC	-4.7%	/	25.9µM*	/	/	?
CCN(CC)S(=O)(=O)c1cc(NC(=S)NC(=O)C2CCCC2)ccc1C	?	?	23.1µM*	/	/	18.4µM*
Cc1[nH]c2ccccc2c1C(=O)C(=O)NCC(C)N1CCCC1 (stereo not drawn)	-4.9%	/	/	/	/	/
CCCCOc1ccc(-c2csc(-c3nc(-c4ccc(F)cc4)cs3)n2)cc1	-26.1%	/	/	/	/	/
COc1ccccc1-c1ccc2ncnc(N3CCN(C)CC3)c2c1	-14.3%	/	9.2µM*	?	-1.7%	7.31µM*
Cc1ccc(NC(=O)CN(C)C(=O)c2cccnc2Nc2cccc(C(F)(F)F)c2)cc1	-24.5%	?	?	12.6µM*	?	?
COc1ccc(NCc2ccccc2[N+](=O)[O-])cc1OC	-26.8%	-17.1%	16.4µM*	3.9%	3.9%	16.4µM*
CC(=O)c1cccc(NC(=O)C(C)n2c(=O)cc(C)c3c(C)nn(-c4ccccc4)c32)c1 (stereo not drawn)	-23.8%	/	-20.8%	/	/	-16.1%
CCCN1C/C(=C/c2cccc([N+](=O)[O-])c2)C(=O)/C(=C/c2cccc([N+](=O)[O-])c2)C1	15.3%	-24.4%	1.03µM*	0.1%	29.1%	0.651µM*
CCOc1ccc2nc(NC(=O)C3(C)CC3(Br)Br)sc2c1 (stereo not drawn)	10.8%	/	16.4µM*	/	/	23.1µM*
